Compound activity deposited in PubChem by National Center for Advancing Translational Sciences (NCATS).
ATXN2 expr inh = inhibitors of ATXN2 expression | HEK-293 ATXN2-luciferase reporter, luminescence, 24 h | Potency, µM (doses to about 57 µM), inactives show top-dose activity change, negative = inhibition, most hits filed as inhibitors | 360,000 compounds, 0.72% hits; also: potency is read from the fitted curve at half-maximal effect; % is scaled to controls: 0 for no effect and ±100 for the full control effect; nearly all actives have a fitted effect of over 55% in size
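qHTS (up to 57 uM final) was run with 24 h compound exposure of reporter cells at 37 °C. Each well was multiplexed: SteadyGlo luminescence measured ATXN2-luciferase expression after a fluorogenic Gly-Phe-AFC viability readout (25 uM final).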
HTT cytoprotect = Huntington cell model cytoprotection by ATP luminescence; PC12 HTT-Q103 induced, cytoprotection, ATP luminescence, 40 h; Potency, µM (series often up to 56.4 µM), for the others: cytoprotection (ATP increase), most hits filed as activators; 230,000 compounds, 0.14% hits; AID 1471; also: potency is read from the fitted curve at half-maximal effect; % of control where 0% means no effect; nearly all actives have a fitted effect of over 45% in size
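Compounds were screened for protection of PC12 cells against cell death after tebufenozide induction (100 nM final) of mutant Huntingtin exon 1 (Q103) fused to GFP.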
TGFb inhibitor = blocks TGF-b signaling; HepG2 CAGA-GFP TGF-b/SMAD3 reporter, GFP fluorescence, 18 h; TGF-beta stimulated, 500 pg/mL final; Potency, µM (top dose mostly 46.1 µM), for the others: at the top dose activity, negative = inhibition, actives largely listed as inhibitors; 410,000 compounds, 1.2% hits; also: potency is read from the fitted curve at half-maximal effect; % is scaled to controls: 0 for no effect and ±100 for the full control effect; nearly all actives have a fitted effect of over 65% in size
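First, reporter cells (HEPG2 CAGA-GFP) rested 2 h at 37 degrees C. Next, compounds were pinned in and TGF-beta added to 500 pg/mL final. After 18 h, GFP was imaged per cell and summed per well.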
S2 tox = viability counter-screen for ATXN expression inhibitors | 400,000 compounds, 0.49% hits | S2 cells (HEK-293 line with an ATXN2-luciferase reporter) viability, CellTiter-Fluor protease fluorescence, 24 h | Potency, µM (doses to about 56.7 µM), most hits filed as cytotoxic; also: potency is read from the fitted curve at half-maximal effect; nearly all actives have a fitted effect of over 40% in size
HttQ103 aggreg = mutant huntingtin aggregation inhibition. Potency, µM (titrated, usually from 46.1 µM), for the others: at the top dose activity change, negative = inhibition, actives largely listed as inhibitors. AID 1688. 220,000 compounds, 1.1% hits. PC12 HttQ103-GFP aggregates, Acumen cytometry, 40 h; also: potency is read from the fitted curve at half-maximal effect; % is scaled to controls: 0 for no effect and ±100 for the full control effect; nearly all actives have a fitted effect of over 60% in size
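PC12 cells stably carrying ecdysone-inducible HTT exon 1 Q103–GFP were induced with tebufenozide (100 nM final) and treated with library compounds in titration. GFP aggregates in lysates were counted by laser scanning cytometry.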
HepG2 tox = kills HepG2 cells in TGF-b inhibitor counter-screen; HepG2 CAGA-GFP viability, ATP luminescence, 18 h; Potency, µM (series often up to 46.1 µM), without a hit: at the top dose activity change, negative = cytotoxicity, usual class: cytotoxic; 410,000 compounds, 0.76% hits; also: potency is read from the fitted curve at half-maximal effect
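CellTiter-Glo luminescence gave cytotoxicity after 18 hours at 37 degrees C. The cells were HepG2 CAGA-GFP in 1% FBS DMEM, stimulated with 500 pg/mL TGF-beta after compound addition. %Activity was normalised to no-cell wells (complete cell-killing) and DMSO (no toxicity), and curves were fitted and classified.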
EBOV S4 ratio = blocks Ebola virus entry, screen 4 ratio readout; shares compounds with ATXN2 expr inh; Ebola pseudovirus entry assay, ratio channel; AC50, µM; 170 compounds, 79% hits; AID 1117308; calls by dose curve
EBOV S4 blue = Ebola entry inhibition, blue channel, screen 4; calls only; 170 tested, under 10 active; Ebola virus entry assay, blue channel fluorescence ratio; Channel: blue; shares compounds with ATXN2 expr inh; call rule not given here
EBOV entry S4 grn = Ebola entry inhibition, green channel, screen 4 | shares compounds with ATXN2 expr inh | Ebola virus entry reporter assay, green fluorescence channel; Channel: green | calls only | 170 tested, under 10 active | AID 1117316; call rule not given here
SKNSH spheroid = kills SK-N-SH neuroblastoma spheroids in orthogonal 3D test; SK-N-SH 3D spheroid viability, PI/Hoechst imaging, 72 h; shares compounds with ATXN2 expr inh; 65 compounds, 70% hits; AID 1347135; Potency, µM (highest dose often 30.7 µM), usual class: inhibitors
SJ-GBM2 3D tox = lowers viability of SJ-GBM2 3D spheroids. shares compounds with ATXN2 expr inh. SJ-GBM2 3D spheroid viability, PI/Hoechst imaging, 72 h. Potency, µM (highest dose often 30.7 µM), most hits filed as inhibitors. 65 compounds, 80% hits. AID 1347136
Daoy 3D tox = Daoy 3D spheroid viability loss | shares compounds with ATXN2 expr inh | Daoy 3D spheroid viability, PI/Hoechst imaging, 72 h | Potency, µM (series often up to 30.7 µM), most hits filed as inhibitors | 65 compounds, 50% hits | AID 1347137
TC32 3D caspase = TC32 spheroid caspase-3/7 activation, orthogonal screen; shares compounds with ATXN2 expr inh; AID 1347138; TC32 3D spheroids, caspase-3/7 fluorescence imaging, 24 h; 65 compounds, 30% hits; Potency, µM (series often up to 30.7 µM), hits mostly inhibitors
TC32 3D tox = reduced viability of TC32 3D spheroids, orthogonal test | shares compounds with ATXN2 expr inh | TC32 3D spheroid viability, PI/Hoechst imaging, 72 h | Potency, µM (doses to about 30.7 µM), usual class: inhibitors | 65 compounds, 60% hits | AID 1347139
MG63 3D tox = reduced viability of MG-63 (6-TG R) 3D spheroids, orthogonal test | 65 compounds, 50% hits | MG-63 (6-TG R) 3D spheroid viability, PI/Hoechst imaging, 72 h | Potency, µM (doses to about 30.7 µM), hits mostly inhibitors | shares compounds with ATXN2 expr inh
RD spheroid = RD 3D spheroid viability loss. shares compounds with ATXN2 expr inh. RD rhabdomyosarcoma 3D spheroid viability, PI/Hoechst imaging, 72 h. Potency, µM (titrated, usually from 30.7 µM), usual class: inhibitors. 65 compounds, 50% hits. AID 1347141
The depositor's hits bear a star; i = inactive; ? = inconclusive; . = no result given; [ ] = another dose, or the depositor's remark. The list is not random: actives were taken first. Their share in the collection is about 2.8%. Unless noted, calls follow the shape of the dose curve; as a rule, active = well fitted curve in the direction sought with a large enough effect; inconclusive = small, poorly fitted or top-dose-only effect, or another doubt; inactive = no such curve, though single readings can be large; an effect the other way counts as inactive or inconclusive.

SMILES	ATXN2 expr inh	HTT cytoprotect	TGFb inhibitor	S2 tox	HttQ103 aggreg	HepG2 tox	others
O=C(O)C(Cl)Br (stereo unspecified)	.	18%	.	.	.	.
Cc1cc[c]([Sb]2[O][C@H]([C@H](O)[C@H](O)C(=O)O)[C@@H](CO)[O]2)cc1	.	2%[10 µM]	.	.	.	.
c1ccc2c([C@@H]3CCN(CCN4CCOCC4)C3)c[nH]c2c1	.	2%[10 µM]	.	.	.	.
CN1[C@@H]2CC[C@H]1CC(O[C@@H](c1ccccc1)c1ccc(Cl)cc1)C2 (stereo partly specified)	.	-80%	.	.	.	.
C/C=C1/C[N@@+]2(C)CC[C@]34C(=C(C=O)[C@H]1C[C@H]32)Nc1ccccc14	.	-7%	.	.	.	.
Cc1ccc(S(=O)ON2CCC(C(=O)O)(c3ccccc3)CC2)cc1 (stereo unspecified)	.	15%[10 µM]	.	.	.	.
O=c1[nH]c2ccc(Cl)cc2c(N[C@@H]2CN3CCC2CC3)c1-c1nc2ccccc2[nH]1	0.068µM*	.	.	.	.	.	SKNSH spheroid=0.13µM*;SJ-GBM2 3D tox=0.091µM*;Daoy 3D tox=0.72µM*;TC32 3D caspase=18µM*;TC32 3D tox=13µM*;MG63 3D tox=6.4µM*;RD spheroid=?
[N-]=[N+]=CC(=O)CC[C@H](N)C(=O)O	.	-18%[10 µM]	.	.	.	.
CN1C2CCC1CC(C(=O)OC(CO)c1ccccc1)C2 (stereo unspecified)	.	-34%	.	.	.	.
C#Cc1cccc(Nc2ncnc3cc(OCCOC)c(OCCOC)cc23)c1	?	-105%	.	?	-6%	.	EBOV S4 ratio=i;EBOV S4 blue=i;EBOV entry S4 grn=i
C[C@H](N)[C@H](O)c1ccc(O)c(O)c1	-8%	-29%[40.3 µM]	.	?	.	.	EBOV S4 ratio=i;EBOV S4 blue=i;EBOV entry S4 grn=i
O[C@H](CN1CC1)[C@@H](O)CN1CC1	.	-3%[10 µM]	.	.	.	.
COC(=O)C1=CCCN(C)C1	41%	?	7%	i	-2%	6%	SKNSH spheroid=13µM*;SJ-GBM2 3D tox=?;Daoy 3D tox=i;TC32 3D caspase=?;TC32 3D tox=4.1µM*;MG63 3D tox=i;RD spheroid=i
